In PubChem BioAssay:
Activity calls are given as the source filed them.

Assays:
[1] = small molecules captured by biotinylated probe aFSTL3 – biochemical, small-molecule microarray, fluorescence 635/667, stem cell growth factor project, primary screen (AID 1064); conditions: higher = more signal;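 also: measures binding of the biotinylated anti-FSTL3 antibody to printed compounds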
[2] = binders from COS7 lysate, DM2A8 probe, primary screen, torsin A project, cell lysate, small-molecule microarray, fluorescence 635/667 (AID 1065); conditions: higher = more signal, COS7 lysate expressing mutant human TOR1A
[3] = small molecules captured by biotinylated probe aFGF2 – biochemical, small-molecule microarray, fluorescence 635/667, stem cell growth factor project, primary screen (AID 1067); conditions: higher = more signal;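 also: measures binding of biotinylated aFGF2 protein to printed compounds on slides; z-score merges feature fluorescence and signal-to-noise across triplicate slides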
[4] = small molecules captured by biotinylated probe aFGF10 – biochemical, small-molecule microarray, fluorescence 635/667, stem cell growth factor project, primary screen (AID 1071); conditions: higher = more signal;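 also: score merges 667 nm spot intensity and signal to noise from triplicate slides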
[5] = target: Neurogenic locus notch homolog protein 2 (Homo sapiens) (UniProt Q04721); assay: small molecules binding Notch2 protein – biochemical, small-molecule microarray, 635 nm fluorescence, stem cell growth factors, primary screen (AID 1073); conditions: higher = more signal
Neurogenic locus notch homolog protein 2 (Homo sapiens), sequence (Q04721 whole entry, looked up, canonical isoform): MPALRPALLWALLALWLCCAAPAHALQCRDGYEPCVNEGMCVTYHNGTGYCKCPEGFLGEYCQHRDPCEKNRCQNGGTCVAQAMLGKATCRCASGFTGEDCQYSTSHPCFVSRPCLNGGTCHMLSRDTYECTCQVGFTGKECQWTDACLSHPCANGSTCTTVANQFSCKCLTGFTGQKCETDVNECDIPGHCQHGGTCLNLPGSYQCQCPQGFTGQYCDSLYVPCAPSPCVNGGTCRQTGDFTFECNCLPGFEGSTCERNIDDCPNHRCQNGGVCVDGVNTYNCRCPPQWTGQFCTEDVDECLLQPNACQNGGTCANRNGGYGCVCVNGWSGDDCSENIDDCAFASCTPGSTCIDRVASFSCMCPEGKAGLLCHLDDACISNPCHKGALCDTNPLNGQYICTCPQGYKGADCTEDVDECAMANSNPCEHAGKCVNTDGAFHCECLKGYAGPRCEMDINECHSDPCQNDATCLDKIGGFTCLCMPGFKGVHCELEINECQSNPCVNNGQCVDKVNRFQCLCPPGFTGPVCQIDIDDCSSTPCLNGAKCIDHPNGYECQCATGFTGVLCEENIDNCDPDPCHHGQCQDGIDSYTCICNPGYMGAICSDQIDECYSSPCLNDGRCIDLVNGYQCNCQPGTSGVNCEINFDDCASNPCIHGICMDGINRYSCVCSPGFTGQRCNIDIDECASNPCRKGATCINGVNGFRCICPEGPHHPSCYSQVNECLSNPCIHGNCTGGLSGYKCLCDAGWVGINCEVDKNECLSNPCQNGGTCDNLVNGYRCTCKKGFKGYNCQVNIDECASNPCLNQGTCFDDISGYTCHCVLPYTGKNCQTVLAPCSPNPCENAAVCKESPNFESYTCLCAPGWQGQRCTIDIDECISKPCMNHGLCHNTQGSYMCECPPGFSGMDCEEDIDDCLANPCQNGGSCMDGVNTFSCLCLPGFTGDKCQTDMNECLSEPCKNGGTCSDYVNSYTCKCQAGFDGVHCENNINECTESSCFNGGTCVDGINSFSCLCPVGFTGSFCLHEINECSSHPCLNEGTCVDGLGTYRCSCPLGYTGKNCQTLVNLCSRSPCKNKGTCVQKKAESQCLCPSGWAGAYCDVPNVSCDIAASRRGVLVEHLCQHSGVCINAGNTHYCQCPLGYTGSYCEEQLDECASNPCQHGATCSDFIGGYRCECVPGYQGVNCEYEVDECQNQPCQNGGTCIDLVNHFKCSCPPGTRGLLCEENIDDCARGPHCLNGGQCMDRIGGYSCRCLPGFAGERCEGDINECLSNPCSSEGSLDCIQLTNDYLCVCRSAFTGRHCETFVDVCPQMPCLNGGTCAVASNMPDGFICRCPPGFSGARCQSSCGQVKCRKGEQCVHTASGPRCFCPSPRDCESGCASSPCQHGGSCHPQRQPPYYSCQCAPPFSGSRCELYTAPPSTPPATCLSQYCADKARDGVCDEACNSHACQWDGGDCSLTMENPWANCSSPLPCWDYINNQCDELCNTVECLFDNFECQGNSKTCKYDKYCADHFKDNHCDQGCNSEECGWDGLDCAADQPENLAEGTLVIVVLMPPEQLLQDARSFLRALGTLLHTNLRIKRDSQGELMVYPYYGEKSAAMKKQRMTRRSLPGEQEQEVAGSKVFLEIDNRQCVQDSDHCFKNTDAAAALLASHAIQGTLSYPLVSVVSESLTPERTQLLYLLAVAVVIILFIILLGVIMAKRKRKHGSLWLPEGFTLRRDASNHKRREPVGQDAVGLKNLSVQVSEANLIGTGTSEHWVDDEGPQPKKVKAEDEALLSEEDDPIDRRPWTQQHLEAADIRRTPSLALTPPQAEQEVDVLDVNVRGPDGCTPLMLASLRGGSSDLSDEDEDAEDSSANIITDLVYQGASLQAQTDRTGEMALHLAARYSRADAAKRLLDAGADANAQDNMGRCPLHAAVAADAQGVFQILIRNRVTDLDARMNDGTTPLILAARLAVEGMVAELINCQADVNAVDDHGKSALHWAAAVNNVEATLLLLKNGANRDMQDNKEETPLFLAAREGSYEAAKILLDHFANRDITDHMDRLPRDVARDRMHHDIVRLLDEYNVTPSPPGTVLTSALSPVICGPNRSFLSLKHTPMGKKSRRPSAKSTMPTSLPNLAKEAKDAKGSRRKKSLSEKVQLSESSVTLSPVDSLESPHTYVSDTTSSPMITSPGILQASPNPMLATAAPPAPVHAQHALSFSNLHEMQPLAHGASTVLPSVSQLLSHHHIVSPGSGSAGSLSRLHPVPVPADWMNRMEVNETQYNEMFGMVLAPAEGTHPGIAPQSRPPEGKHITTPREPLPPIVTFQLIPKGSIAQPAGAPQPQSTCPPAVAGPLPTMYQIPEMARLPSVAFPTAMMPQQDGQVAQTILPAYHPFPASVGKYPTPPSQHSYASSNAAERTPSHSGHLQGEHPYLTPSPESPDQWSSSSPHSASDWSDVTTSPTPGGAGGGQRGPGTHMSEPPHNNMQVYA

[6] = target: Pro-neuregulin-1, membrane-bound isoform (Homo sapiens) (UniProt Q02297); assay: small molecules binding neuregulin-1 protein – biochemical, small-molecule microarray, fluorescence 635/667, psychiatric disease protein project, primary screen (AID 1075); conditions: NRG1 binding, 635 nm fluorescence, higher = more signal;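 also: score combines 667 nm spot fluorescence with signal to noise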
Pro-neuregulin-1, membrane-bound isoform (Homo sapiens), sequence (Q02297 whole entry, looked up, the tested form may be a part, canonical isoform): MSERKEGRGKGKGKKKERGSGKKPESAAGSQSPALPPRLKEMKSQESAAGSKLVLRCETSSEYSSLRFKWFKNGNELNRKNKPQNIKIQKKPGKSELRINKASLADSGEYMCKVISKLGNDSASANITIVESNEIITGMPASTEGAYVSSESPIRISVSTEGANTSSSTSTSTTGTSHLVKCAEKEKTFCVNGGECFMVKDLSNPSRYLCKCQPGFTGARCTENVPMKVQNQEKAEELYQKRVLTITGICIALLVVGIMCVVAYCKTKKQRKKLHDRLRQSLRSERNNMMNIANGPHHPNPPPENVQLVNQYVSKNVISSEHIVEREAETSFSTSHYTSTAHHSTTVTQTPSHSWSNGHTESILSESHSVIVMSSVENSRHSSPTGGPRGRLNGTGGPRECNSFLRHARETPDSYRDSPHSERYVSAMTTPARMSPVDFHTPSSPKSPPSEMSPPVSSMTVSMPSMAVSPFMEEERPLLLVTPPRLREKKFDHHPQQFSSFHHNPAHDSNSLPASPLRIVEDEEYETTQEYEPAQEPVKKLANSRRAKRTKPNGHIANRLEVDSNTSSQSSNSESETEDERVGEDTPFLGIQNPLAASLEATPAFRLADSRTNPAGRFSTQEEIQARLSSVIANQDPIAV

[7] = system: Neuregulin-1 EGF-like domain; assay: small molecules binding NRG1 EGF domain – biochemical, small-molecule microarray, 635 nm fluorescence, primary screen (AID 1081); conditions: higher = more signal;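 also: binding of the protein to compounds printed on small-molecule microarray slides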
[8] = FRG1 expression reporter modulators in myotubes – cell-based, C2C12 myotubes, firefly/Renilla luciferase, luminescence, FRG1 inhibition for FSHD, primary screen (AID 1084); conditions: FRG1 promoter luciferase, higher = more signal, called active from +8 up or from −8 down
[9] = small molecules captured by biotinylated probe aFST – biochemical, small-molecule microarray, fluorescence 635/667, stem cell growth factor project, primary screen (AID 1086); conditions: higher = more signal;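 also: score merges 667 nm fluorescence with signal-to-noise of each printed compound spot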
[10] = binders of probe aHhip on microarray, primary screen, stem cell growth factor project, biochemical, small-molecule microarray, fluorescence 635/667 (AID 1087); conditions: higher = more signal;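 also: score merges spot fluorescence at 667nm with spot signal to noise ratio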

| Structure (SMILES) | composite z-score [1] | composite z-score [2] | composite z-score [3] | composite z-score [4] | composite z-score [5] | composite z-score [6] | composite z-score [7] | z-score [8] | composite z-score [9] | composite z-score [10] |
| --- | --- | --- | --- | --- | --- | --- | --- | --- | --- | --- |
| CCOC(=O)C[C@H]1[C@H](OC(=O)c2ccc(C(=O)c3ccccc3)cc2)[C@@H](NC(=O)c2ccc3ccccc3c2)c2cc(OCCCO)ccc2N1C(=O)Cc1ccc(OC)cc1 | -0.242 | 0.151 | -0.146 | 0.66 | 0.361 | 0.401 | 0.107 | -0.314 (inactive) | 0.441 | -0.0645 |
| COc1cc2c(cc1OC)CN(C(=O)[C@@H]1[C@H]3C(=O)O[C@H](c4ccccc4)[C@H](c4ccccc4)N3[C@H](c3ccc(O)cc3)[C@@]13C(=O)Nc1ccccc13)CC2 | 0.113 | 0.797 | -0.0614 | 0.257 | 0.171 | 1.03 | 1.16 | 0.421 (inactive) | 0.0729 | 0.0854 |
| COC(=O)[C@H](Cc1ccccc1)N[C@@H](/C=C/C1CC1)[C@H](O)Cc1ccccc1 | 0.115 | -0.355 | 0.0748 | 0.699 | -1.08 | -0.292 | 0.583 | -2.66 (inactive) | -0.575 | -0.409 |
| CC1CC/C=C\[C@H]2OC34C=CCN(C(C)(C)C)C(=O)[C@H]3N(C(C)CO)C(=O)[C@@H]4C2C(=O)O1 (stereo not given in full) | 0.101 | -0.702 | -0.128 | -0.414 | -1.04 | -0.486 | 0.061 | -0.486 (inactive) | -0.39 | -0.0296 |
| CC(C)N1C(=O)c2ccccc2[C@](C)(C(=O)NCCN2CCOCC2)[C@@H]1c1ccc(CO)cc1 | 0.755 | 0.779 | -0.104 | -1.08 | -0.879 | 1.76 | 0.728 | 0.185 (inactive) | -0.527 | -0.306 |
| C=CCOC(=O)[C@H]1[C@@H]2C(=O)O[C@@H](c3ccccc3)[C@@H](c3ccccc3)N2[C@@H](c2ccc(OCCOC(=O)[C@H]3C[C@H]4C(=O)N[C@@H](CCCCN(C)C)C(=O)N4[C@H]3c3ccc(O)cc3)cc2)[C@]12C(=O)Nc1ccc(I)cc12 | -0.38 | 1.01 | 0.0266 | 0.948 | 1.33 | 1.77 | 1.3 | 1.49 (inactive) | 0.0907 | -0.274 |
| COCCOC(=O)N1C(=O)[C@@]2(c3cc(C#Cc4ccc(OC)cc4)ccc31)[C@H](c1ccc(OCCO)cc1)N1[C@H](c3ccccc3)[C@H](c3ccccc3)OC(=O)[C@H]1[C@@H]2C(=O)N1CCN(c2ncccn2)CC1 | -0.144 | 0.316 | -0.0113 | 0.397 | 0.926 | -0.318 | 1.13 | 0.598 (inactive) | 0.736 | 0.0176 |
| C=CCOC(=O)[C@H]1[C@@H]2C(=O)O[C@@H](c3ccccc3)[C@@H](c3ccccc3)N2[C@@H](c2ccc(OCCOC(=O)[C@@H]3C[C@@H]4C(=O)N[C@@H](CCCCNC(C)=O)C(=O)N4[C@@H]3c3ccc(O)cc3)cc2)[C@]12C(=O)Nc1ccccc12 | -0.475 | 0.973 | -0.0512 | 0.483 | 0.795 | 1.26 | 1.32 | 0.159 (inactive) | -0.0579 | 0.0176 |
| COc1ccc(C#Cc2ccc3c(c2)[C@]2(C(=O)N3)[C@H](C(=O)Nc3nc4ccccc4s3)[C@H]3C(=O)O[C@H](c4ccccc4)[C@H](c4ccccc4)N3[C@@H]2c2ccc(O)cc2)cc1 | -0.433 | 0.923 | 0.0956 | 1.13 | 1.29 | 1.38 | 1.34 | 1.46 (inactive) | 1.36 | -0.511 |
| NC(=O)NCC#Cc1ccc2c(c1)[C@]1(C(=O)N2)[C@H](C(=O)Nc2nc3ccccc3s2)[C@H]2C(=O)O[C@H](c3ccccc3)[C@H](c3ccccc3)N2[C@@H]1c1ccccc1OCCO | 1.85 | 0.407 | 0.0863 | 1.01 | 1.03 | 1.57 | 0.406 | 1.62 (inactive) | 1.39 | -0.0478 |
| COC(=O)c1c(CC[C@@H](CO)NC(=O)NCCn2cc(C3(O)CCCC3)nn2)oc(C(C)=O)c1C(=O)OC | -0.465 | 0.24 | 0.127 | 0.173 | -0.119 | 0.718 | 0.685 | -0.598 (inactive) | -0.204 | -0.184 |
| O=C1C[C@@](C(=O)NCCN2CCOCC2)(c2ccc([N+](=O)[O-])cc2)[C@@H](c2ccc(CO)cc2)N1CC12CC3CC(CC(C3)C1)C2 | -0.243 | 0.667 | -0.0692 | 0.573 | 1.51 | 1.58 | 1.39 | -2.76 (inactive) | 0.669 | 0.155 |
| C=C[C@H](C)[C@@H](OC(=O)Nc1ccc(OC)cc1)c1ccc(O)c2ccccc12 | 0.358 | 0.357 | -0.142 | -0.225 | -1.53 | 0.3 | 1.27 | 4.09 (inactive) | -0.344 | -0.37 |
| COc1cc2c(cc1OC)CN(C(=O)[C@@H]1[C@H]3C(=O)O[C@H](c4ccccc4)[C@H](c4ccccc4)N3[C@H](c3ccccc3OCCO)[C@@]13C(=O)Nc1ccc(C#CCCO)cc13)CC2 | 0.718 | 0.531 | -0.152 | 0.671 | 0.626 | 0.86 | 1.23 | 0.876 (inactive) | 1.25 | 0.0458 |
| COCCOC(=O)N1C(=O)[C@@]2(c3cc(C#CCC(C(=O)OC)C(=O)OC)ccc31)[C@H](c1ccccc1OCCO)N1[C@H](c3ccccc3)[C@H](c3ccccc3)OC(=O)[C@H]1[C@@H]2C(=O)NC[C@H](O)c1ccccc1 | -0.0494 | 0.114 | -0.117 | 0.791 | 0.961 | 1.27 | 1.15 | -0.923 (inactive) | 0.357 | 0.152 |
| C=CCOC(=O)[C@@H]1[C@H]2C(=O)O[C@H](c3ccccc3)[C@H](c3ccccc3)N2[C@H](c2ccc(OCCOC(=O)[C@@H]3C[C@@H]4C(=O)NCC(=O)N4[C@@H]3c3ccc(O)cc3)cc2)[C@@]12C(=O)Nc1ccc(I)cc12 | -0.415 | 0.778 | 0.0428 | 0.371 | 0.364 | 1.04 | 1.26 | 1.12 (inactive) | 0.0347 | -0.0391 |
| CC(C)(C)OC(=O)CC[C@]1(C(=O)N2CCOCC2)N=C(c2ccc(OCCCO)cc2)O[C@H]1c1ccccc1N=[N+]=[N-] | 0.594 | 0.838 | 0.0376 | 0.402 | 1.48 | 1.63 | 1.28 | 1.71 (inactive) | 1.06 | 0.0515 |
| CCCC[C@@H]1C[C@H]1[C@@H](NC(=O)c1cccs1)c1ccc(-c2ccccc2)cc1 | 0.108 | 0.0945 | 0.189 | 0.486 | 0.146 | -0.0051 | 0.411 | -0.621 (inactive) | 0.151 | 0.2 |
| C=CCN1C(=O)[C@@]2(CC=C)N=C(c3ccc(OCCCO)cc3)O[C@H]2c2ccccc21 | 0.529 | 0.194 | 0.0606 | -0.0534 | 1.38 | 1.3 | 1.37 | -2.47 (inactive) | 0.835 | -0.318 |
| COC(=O)[C@@]1(Cc2ccc(OC)cc2)[C@H]2c3cc(C(=O)N(C)C)n(Cc4ccc(S(C)(=O)=O)cc4)c3C[C@H]2CN1C(=O)c1ccccc1 | 1.12 | 0.325 | 0.27 | 0.178 | 1.24 | 1.64 | 1.31 | -1.49 (inactive) | 1.46 | 0.296 |
| O=C1C[C@@](C(=O)NCCN2CCOCC2)(c2ccc([N+](=O)[O-])cc2)[C@@H](c2ccc(CO)cc2I)N1CC12CC3CC(CC(C3)C1)C2 | -0.168 | 0.47 | 0.0232 | 0.569 | 0.926 | 1.64 | 1.37 | -2.84 (inactive) | 0.45 | 0.192 |
| CC(C)C(O)C1C=CC2C(=O)NC(=O)C2N1Nc1ccc(Cl)cc1Cl (stereo not given) | 0.889 | 0.206 | -0.0675 | -0.0108 | 0.514 | 1.98 | 1.16 | -0.903 (inactive) | 0.464 | -0.0645 |
